Reference: PubChem BioAssay
The source made the active and inactive calls.

Columns and labels:
[1] = tested on: Plasmodium falciparum Sir2 (PF13_0152, Sir2A); assay: pfSir2 binders on small-molecule microarrays, primary screen, biochemical, small-molecule microarray, 635 nm fluorescence (AID 1098); conditions: small-molecule microarray binding, fluorescence 635 nm; higher = more signal;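 further: score merges spot fluorescence intensity with its signal-to-noise ratio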
[2] = small-molecule microarray binders of probe aDKK1, primary screen, biochemical, biotinylated probe, 635/667 nm fluorescence (AID 1099); conditions: higher = more signal;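 further: score merges 667nm spot fluorescence with signal to noise across triplicate slides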
[3] = small-molecule microarray binders of probe aCHRDL2, primary screen, biochemical, biotinylated probe, 635/667 nm fluorescence (AID 1100); conditions: higher = more signal
[4] = splicing luciferase reporter signal modulators, primary screen, spliceosome inhibition project, cell-based, HEK293, splice +/- reporter (AID 1101); conditions: luminescence, 24 h, higher = more signal, called active from +8 up or from −8 down;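 further: HEK293 cells carrying a splicing-competent luciferase reporter gene; test concentration not given here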
[5] = target: Fibroblast growth factor 10 (Homo sapiens) (UniProt O15520); assay: FGF10 binders on small-molecule microarrays, primary screen, biochemical, small-molecule microarray, 635 nm fluorescence (AID 1102); conditions: FGF10 binding, fluorescence 635 nm, higher = more signal
[6] = tested on: glycogen synthase kinase-3 (GSK3A per assay name; protocol says GSK3B); assay: GSK3 binders on small-molecule microarrays, primary screen, biochemical, small-molecule microarray, 635 nm fluorescence, GSK3A (AID 1103); conditions: small-molecule microarray binding, fluorescence 635 nm; higher = more signal; further: the record names both GSK3A and GSK3B
[7] = target: Epidermal growth factor receptor (Homo sapiens) (UniProt P00533); assay: EGFR binders on small-molecule microarrays, primary screen, biochemical, small-molecule microarray, 635 nm fluorescence (AID 1104); conditions: EGFR binding, higher = more signal;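 further: score merges 667 nm emission intensity with spot signal to noise over triplicate slides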
[8] = target: Follistatin-related protein 3 (Homo sapiens) (UniProt O95633); assay: FSTL3 binders on small-molecule microarrays, primary screen, biochemical, small-molecule microarray, 635 nm fluorescence (AID 1105); conditions: FSTL3 binding, higher = more signal;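 further: score merges emission near 667 nm and signal to noise per printed spot across three slides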
[9] = target: Dickkopf-related protein 1 (Homo sapiens) (UniProt O94907); assay: DKK1 binders on small-molecule microarrays, primary screen, biochemical, small-molecule microarray, 635 nm fluorescence scan (AID 1106); conditions: DKK1 binding, higher = more signal;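 further: score merges emission near 667 nm with signal to noise over three replicate slides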
[10] = tested on: Inhibin beta A chain (activin A); assay: INHBA (activin A) binders on microarrays, primary screen, biochemical, small-molecule microarray, 635 nm fluorescence scan (AID 1107); conditions: small-molecule microarray binding, higher = more signal;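 further: mouse activin A protein probed at 4.33 µg/mL on printed slides; score merges bound-protein fluorescence near 667 nm with spot signal-to-noise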
[11] = tested on: Human papillomavirus type 1a protein E7 (residues 44-93); assay: HPV1a E7 fragment binders on microarrays, primary screen, biochemical, small-molecule microarray, residues 44-93, 635 nm fluorescence (AID 1108); conditions: small-molecule microarray binding, fluorescence 635 nm; higher = more signal;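 further: E7 fragment applied at 1 µg/mL in TBST for 1 h at 4 C; score combines spot fluorescence with its signal to noise ratio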
[12] = modulators of HCV replicon luciferase signal, primary screen, HCV replication inhibitor project, Huh7 cells, luciferase reporter (AID 1109); conditions: 48 h, higher = more signal;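 further: huh7 hepatoma cells harbouring a luciferase neomycin HCV replicon reporter; luciferase luminescence as measure of HCV replicon replication; test concentration not given here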
[13] = target: Left-right determination factor 2 (Homo sapiens) (UniProt O00292); assay: LEFTY2 binders on small-molecule microarrays, primary screen, biochemical, small-molecule microarray, 635 nm fluorescence scan (AID 1110); conditions: LEFTY2 binding, higher = more signal
[14] = target: Calmodulin-1 (Homo sapiens) (UniProt P0DP23); assay: CALM1 binders on microarrays, EGTA buffer, profiling panel, biochemical, small-molecule microarray, Cy5-labelled CALM1 (AID 1111); conditions: Cy5-CALM1 binding fluorescence, higher = more signal;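 further: labelled calmodulin applied in Tris saline Tween buffer holding calcium plus EGTA and DTT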
[15] = target: Calmodulin-1 (Homo sapiens) (UniProt P0DP23); assay: calcium-bound CALM1 binders on microarrays, profiling panel, artefact control for SMM control-protein annotation, biochemical, small-molecule microarray, Cy5-labelled CALM1, plus calcium (AID 1112); conditions: Cy5-CALM1 binding fluorescence, higher = more signal;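 further: score merges spot fluorescence with signal to noise from triplicate slides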
[16] = small-molecule microarray binders of probe aWnt5a, primary screen, biochemical, biotinylated probe, 635/667 nm fluorescence (AID 1113); conditions: higher = more signal;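 further: score merges 667 nm fluorescence intensity with signal-to-noise per printed feature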
[17] = small-molecule microarray binders of probe aShh, primary screen, biochemical, biotinylated probe, 635/667 nm fluorescence (AID 1114); conditions: higher = more signal;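 further: probe is biotin-labelled aShh protein from a stem cell growth factor screen; measures binding of labelled protein to compounds printed on the slide; score merges feature fluorescence at 667 nm with signal-to-noise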
[18] = small-molecule microarray binders of probe aNog, primary screen, biochemical, biotinylated probe, 635/667 nm fluorescence (AID 1115); conditions: higher = more signal;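 further: probe is biotinylated aNog protein used at 0.15 µg/mL for 1 h at 4 C; z-score combines 667 nm fluorescence of each spot with its signal to noise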
[19] = target: Torsin-1A-interacting protein 1 (Homo sapiens) (UniProt Q5JTV8); assay: LAP1 binders from COS7 cell lysate, primary screen, small-molecule microarray, 635/667 nm fluorescence (AID 1116); conditions: COS7-hLAP1 lysate binding, 635 nm fluorescence, higher = more signal
[20] = target: Alpha-bungarotoxin (Bungarus multicinctus) (UniProt P60615); assay: alpha-bungarotoxin binders on microarray, profiling panel, artefact control for SMM control protein annotation, biochemical, small-molecule microarray, Alexa647 label, 635/667 nm fluorescence (AID 1117); conditions: alpha-BTX-A647 binding fluorescence, higher = more signal
Chain of Alpha-bungarotoxin (Bungarus multicinctus) (P60615 whole entry, looked up): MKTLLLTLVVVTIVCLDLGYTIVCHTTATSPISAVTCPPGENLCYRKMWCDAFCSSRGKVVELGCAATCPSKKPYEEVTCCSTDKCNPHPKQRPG

Chain of Epidermal growth factor receptor (Homo sapiens) (P00533 whole entry, looked up): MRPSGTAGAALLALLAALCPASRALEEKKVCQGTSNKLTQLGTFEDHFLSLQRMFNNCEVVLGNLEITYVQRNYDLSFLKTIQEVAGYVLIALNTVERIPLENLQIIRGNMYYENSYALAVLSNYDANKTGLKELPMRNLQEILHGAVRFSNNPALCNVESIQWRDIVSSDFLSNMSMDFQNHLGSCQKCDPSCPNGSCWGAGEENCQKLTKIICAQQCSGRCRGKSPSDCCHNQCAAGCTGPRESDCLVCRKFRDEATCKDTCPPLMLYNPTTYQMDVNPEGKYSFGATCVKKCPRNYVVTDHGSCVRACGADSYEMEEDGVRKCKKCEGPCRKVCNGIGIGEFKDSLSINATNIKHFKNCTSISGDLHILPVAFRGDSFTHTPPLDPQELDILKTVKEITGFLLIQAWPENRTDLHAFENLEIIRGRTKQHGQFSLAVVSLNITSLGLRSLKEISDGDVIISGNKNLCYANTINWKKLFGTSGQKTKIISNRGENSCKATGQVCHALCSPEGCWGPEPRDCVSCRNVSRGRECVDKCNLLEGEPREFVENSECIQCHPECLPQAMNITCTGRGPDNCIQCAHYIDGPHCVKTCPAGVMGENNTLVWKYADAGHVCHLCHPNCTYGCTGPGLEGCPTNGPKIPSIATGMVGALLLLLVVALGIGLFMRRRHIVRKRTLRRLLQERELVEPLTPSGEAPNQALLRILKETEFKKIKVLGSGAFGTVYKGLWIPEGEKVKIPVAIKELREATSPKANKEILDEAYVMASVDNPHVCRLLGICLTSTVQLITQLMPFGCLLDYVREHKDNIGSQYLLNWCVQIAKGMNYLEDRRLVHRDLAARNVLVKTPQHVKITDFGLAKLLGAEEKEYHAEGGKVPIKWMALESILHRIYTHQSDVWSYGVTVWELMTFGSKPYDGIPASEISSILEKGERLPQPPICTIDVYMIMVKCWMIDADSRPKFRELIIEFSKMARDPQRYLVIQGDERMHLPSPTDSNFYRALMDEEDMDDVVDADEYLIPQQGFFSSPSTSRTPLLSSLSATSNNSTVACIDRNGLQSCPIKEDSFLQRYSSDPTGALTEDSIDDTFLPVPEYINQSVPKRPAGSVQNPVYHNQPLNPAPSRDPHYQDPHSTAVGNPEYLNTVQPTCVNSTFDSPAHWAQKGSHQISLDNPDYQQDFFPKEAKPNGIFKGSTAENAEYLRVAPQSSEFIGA
Chain of Dickkopf-related protein 1 (Homo sapiens) (O94907 whole entry, looked up): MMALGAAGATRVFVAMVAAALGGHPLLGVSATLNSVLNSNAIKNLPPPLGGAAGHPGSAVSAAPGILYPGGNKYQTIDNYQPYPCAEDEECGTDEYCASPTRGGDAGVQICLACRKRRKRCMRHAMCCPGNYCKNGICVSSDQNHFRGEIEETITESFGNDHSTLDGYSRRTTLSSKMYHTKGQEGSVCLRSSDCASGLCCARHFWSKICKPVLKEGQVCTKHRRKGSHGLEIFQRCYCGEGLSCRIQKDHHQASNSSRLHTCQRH
Chain of Fibroblast growth factor 10 (Homo sapiens) (O15520 whole entry, looked up): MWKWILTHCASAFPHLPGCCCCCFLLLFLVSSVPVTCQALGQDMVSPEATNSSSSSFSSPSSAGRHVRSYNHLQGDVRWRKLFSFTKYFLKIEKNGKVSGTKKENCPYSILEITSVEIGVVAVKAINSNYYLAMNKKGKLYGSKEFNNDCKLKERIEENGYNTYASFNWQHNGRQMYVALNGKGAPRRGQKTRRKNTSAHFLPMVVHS
Chain of Follistatin-related protein 3 (Homo sapiens) (O95633 whole entry, looked up): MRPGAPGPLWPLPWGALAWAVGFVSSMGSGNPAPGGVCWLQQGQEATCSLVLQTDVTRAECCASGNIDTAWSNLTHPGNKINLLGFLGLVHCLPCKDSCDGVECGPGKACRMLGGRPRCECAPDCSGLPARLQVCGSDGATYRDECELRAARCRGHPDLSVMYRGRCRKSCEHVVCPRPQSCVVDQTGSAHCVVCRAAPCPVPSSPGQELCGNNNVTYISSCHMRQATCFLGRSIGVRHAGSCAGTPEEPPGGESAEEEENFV
Chain of Torsin-1A-interacting protein 1 (Homo sapiens) (Q5JTV8 whole entry, looked up): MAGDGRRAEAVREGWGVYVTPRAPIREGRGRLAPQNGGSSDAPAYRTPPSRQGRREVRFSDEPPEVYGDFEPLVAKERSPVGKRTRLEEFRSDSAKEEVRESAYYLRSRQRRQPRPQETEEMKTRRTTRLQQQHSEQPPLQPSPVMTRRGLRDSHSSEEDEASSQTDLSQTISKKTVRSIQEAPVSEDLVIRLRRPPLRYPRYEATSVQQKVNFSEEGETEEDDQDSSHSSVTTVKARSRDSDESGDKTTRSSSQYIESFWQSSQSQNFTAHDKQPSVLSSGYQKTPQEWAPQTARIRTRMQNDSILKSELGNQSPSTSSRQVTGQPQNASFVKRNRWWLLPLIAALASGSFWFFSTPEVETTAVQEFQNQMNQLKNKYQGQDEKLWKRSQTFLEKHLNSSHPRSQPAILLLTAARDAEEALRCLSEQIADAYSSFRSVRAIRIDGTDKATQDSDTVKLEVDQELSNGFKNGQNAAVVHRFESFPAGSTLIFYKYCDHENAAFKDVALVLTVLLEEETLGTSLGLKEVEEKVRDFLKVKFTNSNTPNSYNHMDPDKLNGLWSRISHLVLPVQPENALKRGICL
Chain of Left-right determination factor 2 (Homo sapiens) (O00292 whole entry, looked up): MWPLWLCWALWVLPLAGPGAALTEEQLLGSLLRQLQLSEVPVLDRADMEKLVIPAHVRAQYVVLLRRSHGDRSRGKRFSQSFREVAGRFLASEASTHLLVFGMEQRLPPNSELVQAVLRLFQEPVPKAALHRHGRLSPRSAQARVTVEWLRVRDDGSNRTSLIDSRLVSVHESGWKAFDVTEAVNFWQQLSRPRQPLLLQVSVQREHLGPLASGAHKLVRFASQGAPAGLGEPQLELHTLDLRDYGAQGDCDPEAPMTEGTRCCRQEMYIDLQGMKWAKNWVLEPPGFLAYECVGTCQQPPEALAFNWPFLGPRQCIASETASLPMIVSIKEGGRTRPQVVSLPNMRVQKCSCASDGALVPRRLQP

Row | Compound | composite z-score [1] | composite z-score [2] | composite z-score [3] | z-score [4] | composite z-score [5] | composite z-score [6] | composite z-score [7] | composite z-score [8] | composite z-score [9] | composite z-score [10] | composite z-score [11] | z-score [12] | composite z-score [13] | composite z-score [14] | composite z-score [15] | composite z-score [16] | composite z-score [17] | composite z-score [18] | composite z-score [19] | composite z-score [20]
1 | CO[C@H]([C@@H](C)[C@H](OC)c1ccccc1)[C@H](C)[C@@H](OC)[C@H](C)C(C)=O | -0.275 | -0.442 | -0.117 | 0.116 (inactive) | 0.173 | -0.641 | -0.577 | -0.523 | 0.345 | 0.782 | -0.431 | 1.14 | 0.402 | -1.1 | -0.0474 | 0.0101 | -0.367 | -0.0286 | -0.482 | -0.847
2 | CC(C)(C)N1C(=O)[C@H]2[C@H]3[C@H](O)[C@H](O)CC(=NO[C@@H]4O[C@H](CO)[C@@H](O)[C@H](O)[C@H]4O)[C@@H]3CC[C@H]2C1=O | 0.756 | -0.393 | -0.854 | 0.519 (inactive) | 0.522 | 0.869 | 0.768 | 1.01 | 1.15 | 0.911 | 0.964 | -0.105 | 0.761 | -0.448 | -1.36 | -0.0115 | 0.111 | -0.0144 | 0 | 1.28
3 | O=C(CS)NCCCCCNC(=O)[C@H]1C[C@H]2C(=O)N3CCC[C@H]3C(=O)N2[C@H]1c1cccc(OCCO)c1 | 1.17 | 0.0187 | 0.367 | 0.378 (inactive) | 1.35 | 1.32 | 0.194 | 1.41 | 1.57 | 1.3 | 0.435 | 0.235 | 0.691 | -0.8 | -1 | 0.128 | -0.138 | -0.347 | 1.22 | 1.55
4 | CCOC(=O)[C@H](CC(C)C)NC(=O)CCC1CC(OC(=O)NCCc2ccc(F)cc2)CC2(CCCC(COC(=O)NCc3ccccc3)O2)O1 (stereo not given in full) | 0.859 | -0.273 | -0.29 | -1.19 (inactive) | 1.39 | 0.808 | 0.907 | 1.01 | 0.89 | -0.198 | 1.37 | -1.76 | 1.16 | 0.0292 | -0.008 | -0.113 | -0.214 | -0.183 | 0.575 | 0.287
5 | CCCCCCc1nc(CCCc2cc3c(c(CCCCCC)n2)[Si](C(C)C)(C(C)C)O[C@H]3c2ccccc2)cc2c1[Si](C(C)C)(C(C)C)O[C@H]2c1ccccc1 | -0.509 | -0.259 | -0.21 | -1.11 (inactive) | 0.0736 | -0.401 | 0.123 | 0.0624 | 0.476 | 0.656 | 0.15 | -0.904 | 0.109 | 0.146 | -0.021 | -0.148 | -0.0626 | -0.213 | -0.0561 | 0.181
6 | C[C@@H](c1ccccc1)N1C(=O)[C@H]2[C@H]3[C@H](O)C=CC(=O)[C@@H]3CC[C@H]2C1=O | -0.0301 | -0.293 | -0.674 | 0.432 (inactive) | 0.373 | 0.606 | 0.54 | 0.699 | 0.557 | 0.25 | -0.116 | -1.73 | 0.657 | 0.0321 | -0.442 | -0.192 | -0.34 | -0.374 | 0.203 | 0.0013
7 | COCC1=C2[C@@H](CCc3ccccc3)OB(O)C[C@@H]2n2c(=O)n(-c3ccccc3)c(=O)n2C1 | 0.48 | -0.32 | -0.448 | 0.184 (inactive) | 0.511 | -0.114 | 0.492 | 0.444 | 0.374 | 0.632 | -0.289 | 0.332 | 0.26 | -0.455 | -0.438 | -0.158 | -0.304 | -0.213 | 0.152 | -0.148
8 | COC(=O)CC=C[C@@H](C)[C@@H](C=NO[C@@H](C)c1cc(-c2c(C)cc(C)cc2C)no1)OC | -0.677 | 0.237 | 1.07 | -1.2 (inactive) | -1.72 | -1.19 | -1.81 | -1.67 | -2.42 | -0.2 | -1.29 | -0.378 | -0.627 | -0.908 | -1.48 | -0.295 | -0.2 | 0.531 | -1.75 | -1.11
9 | CCN1C(=O)[C@H]2[C@H]3[C@H](O)[C@H](O)CC(=NOCc4ccccc4)[C@H]3CC[C@H]2C1=O | 0.18 | -0.237 | -0.278 | 0.462 (inactive) | 0.47 | 0.0166 | 0.0741 | -0.257 | 0.132 | -0.114 | -0.0677 | 0.396 | 0.387 | -0.253 | -0.787 | -0.139 | -0.214 | 0.128 | 0.151 | 0.437
10 | CC(CCC(=O)OC[C@H]1O[C@H](C#Cc2ccccc2)C=C[C@@H]1Oc1ccc(C)cc1)=NO[C@@H](C)c1cn([C@H](CO)Cc2ccccc2)nn1 | 0.737 | -0.406 | -0.52 | -1.62 (inactive) | 0.304 | -0.28 | 0.313 | 0.28 | 0.256 | -0.146 | 0.507 | -1.97 | 0.381 | -0.329 | -0.385 | -0.152 | 0.108 | -0.12 | -0.0538 | 1.76
11 | CN1C(=O)C2C(C1=O)C1C=C(CCCO)C2C(c2ccc(CN3CCCC3)cc2)N1C (stereo not given) | -0.583 | -0.32 | -0.268 | -0.451 (inactive) | -0.684 | -0.0315 | -0.576 | -0.186 | 0.142 | 0.523 | -0.0161 | -0.259 | 0.175 | -0.573 | -0.0923 | -0.148 | -0.273 | 0.171 | 0.0993 | 0.0035
